# Reference: article PMC11062922 (Nature Chemical Biology, 2023)
# Where two headings read alike, the source gives them in different places.
# Assays:
# Parameters in all cases: species or system human, MV4-11 + K-562 + COLO205 + SK-N-BE2 + OVCAR-8
# GRK6 = conditions: read-out: apparent Kd; compound concentrations:100 nM and 1000 nM (sheet 'Samples'); n = 1
# JAK2 = conditions: read-out: apparent Kd, n = 1
# MAPK10 = conditions: read-out: apparent Kd; compound concentrations:100 nM and 1000 nM (sheet 'Samples'); n = 1
# MAPK9 = conditions: read-out: apparent Kd; compound concentrations:100 nM and 1000 nM (sheet 'Samples'); n = 1
# NLK = conditions: read-out: apparent Kd, n = 1
# FLT4 = conditions: read-out: apparent Kd; compound concentrations: 100 nM and 1000 nM (sheet 'Samples'), CATDS: 0.55988503208503904; n = 1
# NQO2 = conditions: read-out: apparent Kd; compound concentrations: 100 nM and 1000 nM (sheet 'Samples'), CATDS: 0.45168770198248398; n = 1
# GAK = conditions: read-out: apparent Kd, n = 1
# RIPK2 = conditions: read-out: apparent Kd; compound concentrations: 100 nM and 1000 nM (sheet 'Samples'), CATDS: 0.40204852474639502; n = 1
# FLT3 = conditions: read-out: apparent Kd, compound concentrations: 100 nM and 1000 nM (sheet 'Samples'), n = 1
# MAP2K5 = conditions: read-out: apparent Kd; compound concentrations:100 nM and 1000 nM (sheet 'Samples'); n = 1
# SIK2 = conditions: read-out: apparent Kd; compound concentrations:100 nM and 1000 nM (sheet 'Samples'); n = 1
# SIK3 = conditions: read-out: apparent Kd; compound concentrations:100 nM and 1000 nM (sheet 'Samples'); n = 1
# ZAK = conditions: read-out: apparent Kd; compound concentrations:100 nM and 1000 nM (sheet 'Samples'); n = 1
# FN3K = conditions: read-out: apparent Kd; compound concentrations: 100 nM and 1000 nM (sheet 'Samples'), CATDS: 0.30544658046652101; n = 1
# ROCK1 = conditions: read-out: apparent Kd; compound concentrations: 100 nM and 1000 nM (sheet 'Samples'), CATDS: 0.35168740775253199; n = 1
# ROCK2 = conditions: read-out: apparent Kd; compound concentrations: 100 nM and 1000 nM (sheet 'Samples'), CATDS: 0.34690050634706199; n = 1
# MAP3K1 = conditions: read-out: apparent Kd; compound concentrations: 100 nM and 1000 nM (sheet 'Samples'), CATDS: 0.23263789115969999; n = 1
# PDGFRB = conditions: read-out: apparent Kd; compound concentrations: 100 nM and 1000 nM (sheet 'Samples'), CATDS: 0.24481499220571501; n = 1
# TTN = conditions: read-out: apparent Kd, compound concentrations: 100 nM and 1000 nM (sheet 'Samples'), n = 1
# FER = conditions: read-out: apparent Kd; compound concentrations: 100 nM and 1000 nM (sheet 'Samples'), CATDS: 0.23966612691904199; n = 1
# IGF1R = conditions: read-out: apparent Kd; compound concentrations: 100 nM and 1000 nM (sheet 'Samples'), CATDS: 0.234502945323845; n = 1
# INSR = conditions: read-out: apparent Kd; compound concentrations: 100 nM and 1000 nM (sheet 'Samples'), CATDS: 0.33480579514984299; n = 1
# [1] = compound concentrations:100 nM and 1000 nM (sheet 'Samples')
smiles,measurement,setting,value
Cn1c(=O)c(Oc2ccc(F)cc2F)cc2cnc(NC3CCOCC3)nc21 [RO3304806-000],potency estimated from few doses,GRK6,1.35 µM
same,potency estimated from few doses,JAK2; [1],0.603 µM
same,potency estimated from few doses,MAPK10,1 µM
same,potency estimated from few doses,MAPK9,1.78 µM
same,potency estimated from few doses,NLK; [1],1.62 µM
CN1C(=O)C(c2c[nH]c3ccccc23)=C(c2c[nH]c3ccccc23)C1=O [RO0316045-000],potency estimated from few doses,FLT4,1.37 µM
same,potency estimated from few doses,NQO2,2.11 µM
COc1cc(Nc2ccnc3ccc(C(F)(F)F)cc23)cc(OC)c1OC [GW577382X],potency estimated from few doses,"GAK; compound concentrations: 100 nM and 1000 nM (sheet 'Samples'), CATDS: 0.42692129692206698",0.305 µM
same,potency estimated from few doses,"NLK; compound concentrations: 100 nM and 1000 nM (sheet 'Samples'), CATDS: 0.239785961160628",1.23 µM
same,potency estimated from few doses,RIPK2,0.34 µM
CC(C)c1ccc2c(c1)NC(=O)/C2=N/Nc1ccc(S(N)(=O)=O)cc1 [GW300653X],potency estimated from few doses,FLT3; CATDS: 1,0.716 µM
CNS(=O)(=O)c1ccc(N(C)C)c(Nc2ncnc3cc(OC)c(OC)cc23)c1 [GSK114],potency estimated from few doses,GAK; [1],0.0281 µM
same,potency estimated from few doses,MAP2K5,0.0127 µM
same,potency estimated from few doses,SIK2,0.639 µM
same,potency estimated from few doses,SIK3,1.35 µM
same,potency estimated from few doses,ZAK,0.646 µM
NS(=O)(=O)c1cccc(N/C=C2\C(=O)Nc3ccc(S(=O)(=O)Cc4c(Cl)cccc4Cl)cc32)c1 [GSK398099A],potency estimated from few doses,FN3K,2.24 µM
same,potency estimated from few doses,ROCK1,1.68 µM
same,potency estimated from few doses,ROCK2,1.72 µM
O=C(Nc1n[nH]c2nc(-c3ccco3)c(Br)cc12)c1ccc(CN2CCCC2)cc1.O=C(O)[C@H](O)[C@@H](O)C(=O)O [SB-742352-AC],potency estimated from few doses,FLT3; CATDS: 0.23628807978612301,1.55 µM
same,potency estimated from few doses,MAP3K1,1.6 µM
same,potency estimated from few doses,PDGFRB,1.43 µM
same,potency estimated from few doses,TTN; CATDS: 0.29545284543589501,1.01 µM
c1ccc(Nc2ncc(-c3ccccc3)o2)cc1 [GW549390X],potency estimated from few doses,FLT3; CATDS: 0.74599434863178504,0.273 µM
same,potency estimated from few doses,TTN; CATDS: 0.37600950025420299,1.33 µM
COc1cc2c(cc1Nc1nc(N3CCc4ccccc43)c3cc[nH]c3n1)N(C(=O)CN(C)C)CC2 [GSK2186269A],potency estimated from few doses,FER,0.915 µM
same,potency estimated from few doses,IGF1R,0.959 µM
same,potency estimated from few doses,INSR,0.493 µM
same,potency estimated from few doses,"JAK2; compound concentrations: 100 nM and 1000 nM (sheet 'Samples'), CATDS: 0.21851313363519401",1.13 µM
